The structures appear in SMILES notation. Counter-ions that a name gives are not always drawn. Unmarked numbers belong to inactive results.

The record followed here is the supplement of paper PMC12045047.

The first experiment concerns primary human airway basal cells (HBEC, luciferase-transduced). The experiment in a line: proliferation (luciferase bioluminescence) Z score relative to plate mean; higher = more proliferation / more cells, active = 1.96 or more. To be noted: donor: 1; 0.5 µM; library: ENZO Libraries; 4 days. As for the experimental part:
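Primary human bronchial epithelial (airway basal) cells from two donors, lentivirally transduced with pHIV-Luc-ZsGreen, were seeded at 2000 cells/well in 384-well plates in FAD medium with ENZO or Prestwick library compounds and cultured for 4 days. Luciferin was then added and bioluminescence was read as a measure of cell number. Relative light units were converted to Z scores against the plate, and the mean of triplicate wells is reported.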
For `CC(C)(C)c1cc(C=C(C#N)C(N)=S)cc(C(C)(C)C)c1O`, the proliferation was -0.666.

For `CC(C)CC(=O)N[C@H](C(=O)N[C@H](C(=O)N[C@@H](CC(C)C)[C@@H](O)CC(=O)N[C@@H](C)C(=O)N[C@@H](CC(C)C)[C@@H](O)CC(=O)O)C(C)C)C(C)C` [Pepstatin A], the proliferation is 0.161.

In the case of `O=C1Cc2c([nH]c3ccc(Br)cc23)-c2ccccc2N1` [Kenpaullone], the proliferation was 3.89 (active).

`CO[C@H]1C[C@@H]2CC[C@@H](C)[C@@](O)(O2)C(=O)C(=O)N2CCCC[C@H]2C(=O)O[C@H]([C@H](C)C[C@@H]2CC[C@@H](O)[C@H](OC)C2)CC(=O)[C@H](C)/C=C(\C)[C@@H](O)[C@@H](OC)C(=O)[C@H](C)C[C@H](C)/C=C/C=C/C=C/1C` [Rapamycin]: the proliferation was -3.38.

In the case of `CO[C@@H]1[C@H](OC(=O)/C=C/C=C/C=C/C=C/C(=O)O)CC[C@]2(CO2)[C@H]1[C@@]1(C)O[C@@H]1CC=C(C)C` [Fumagillin], the proliferation was -1.58.

`O=C(O)c1ccc2nc(-c3ccccc3)c(-c3ccccc3)nc2c1`: the proliferation was -0.199.

`COc1cccc(-c2cc(=O)c3ccccc3o2)c1N`: the proliferation was 2.9 (active).

With `CCCC[C@@H](C=O)NC(=O)OC(C)(C)C`, the proliferation was 0.474.

Take `CCOC(=O)[C@H](CCc1ccccc1)N[C@@H](C)C(=O)N1CCC[C@H]1C(=O)O` [Enalapril]: the proliferation is -0.154.

Regarding `Nc1nc2ncnc-2c[nH]1` [2-Aminopurine], the proliferation is -0.301.

For `N#C/C(=C\c1ccc(O)c(O)c1)C(N)=O`, the proliferation is -0.0866.

As to `CC(C(=O)Nc1cccc(/N=C/c2c(O)ccc3ccccc23)c1)c1ccccc1` (stereo not given) [Salermide], the proliferation was -0.719.

For `CCCC[C@@H](C=O)NC(=O)[C@H](CC(C)C)NC(=O)OCc1ccccc1` [Calpeptin], the proliferation was -0.319.

With `O=C(c1ccc(Cl)cc1Cl)n1nnc2ccccc21`, the proliferation is -0.0821.

As to `C=C(C)[C@@H](CC=C(C)C)C[C@@]12C[C@@H](CC=C(C)C)C(C)(C)[C@@](CC=C(C)C)(C(=O)C(C(=O)c3ccc(O)c(O)c3)=C1O)C2=O` [Garcinol], the proliferation is -0.468.

For `CC1(C)C[C@@H]1C(=O)N/C(=C\CCCCSC[C@H](N)C(=O)O)C(=O)O` [Cilastatin], the proliferation is -0.499.

Turning to `CC[C@H](C)[C@H](N)C(=O)N1CCSC1` [P32/98 hemifumarate salt], the proliferation is -0.342.

With `O=C(NCCCCN1CCOCC1)c1cc2ccccc2o1`, the proliferation is -0.215.

For `O=Nc1c(-c2c(O)[nH]c3ccccc23)[nH]c2ccccc12` [Indirubin-3'-monooxime], the proliferation was -0.0926.

Turning to `C[C@H](CS)C(=O)N1CCC[C@H]1C(=O)O` [Captopril], the proliferation is -0.424.

The same experiment, now with this note: donor: 1; 5 µM; library: ENZO Libraries; 4 days.
With `CC(C)(C)c1cc(C=C(C#N)C(N)=S)cc(C(C)(C)C)c1O`, the proliferation is -0.702.

Take `CC(C)CC(=O)N[C@H](C(=O)N[C@H](C(=O)N[C@@H](CC(C)C)[C@@H](O)CC(=O)N[C@@H](C)C(=O)N[C@@H](CC(C)C)[C@@H](O)CC(=O)O)C(C)C)C(C)C` [Pepstatin A]: the proliferation is 0.196.

On to `O=C1Cc2c([nH]c3ccc(Br)cc23)-c2ccccc2N1` [Kenpaullone], for which the proliferation was -0.683.

Regarding `CO[C@H]1C[C@@H]2CC[C@@H](C)[C@@](O)(O2)C(=O)C(=O)N2CCCC[C@H]2C(=O)O[C@H]([C@H](C)C[C@@H]2CC[C@@H](O)[C@H](OC)C2)CC(=O)[C@H](C)/C=C(\C)[C@@H](O)[C@@H](OC)C(=O)[C@H](C)C[C@H](C)/C=C/C=C/C=C/1C` [Rapamycin], the proliferation is -1.63.

Take `CO[C@@H]1[C@H](OC(=O)/C=C/C=C/C=C/C=C/C(=O)O)CC[C@]2(CO2)[C@H]1[C@@]1(C)O[C@@H]1CC=C(C)C` [Fumagillin]: the proliferation is -0.343.

As for `O=C(O)c1ccc2nc(-c3ccccc3)c(-c3ccccc3)nc2c1`, the proliferation is -0.68.

Turning to `COc1cccc(-c2cc(=O)c3ccccc3o2)c1N`, the proliferation is 2.39 (active).

For `CCCC[C@@H](C=O)NC(=O)OC(C)(C)C`, the proliferation was -0.0416.

As to `CCOC(=O)[C@H](CCc1ccccc1)N[C@@H](C)C(=O)N1CCC[C@H]1C(=O)O` [Enalapril], the proliferation is -0.126.

As for `Nc1nc2ncnc-2c[nH]1` [2-Aminopurine], the proliferation was -0.296.

Regarding `N#C/C(=C\c1ccc(O)c(O)c1)C(N)=O`, the proliferation is -0.0854.

As for `CC(C(=O)Nc1cccc(/N=C/c2c(O)ccc3ccccc23)c1)c1ccccc1` (stereo not given) [Salermide], the proliferation is -0.645.

With `CCCC[C@@H](C=O)NC(=O)[C@H](CC(C)C)NC(=O)OCc1ccccc1` [Calpeptin], the proliferation is 0.152.

Take `O=C(c1ccc(Cl)cc1Cl)n1nnc2ccccc21`: the proliferation is 0.316.

`C=C(C)[C@@H](CC=C(C)C)C[C@@]12C[C@@H](CC=C(C)C)C(C)(C)[C@@](CC=C(C)C)(C(=O)C(C(=O)c3ccc(O)c(O)c3)=C1O)C2=O` [Garcinol]: the proliferation is -0.215.

Regarding `CC1(C)C[C@@H]1C(=O)N/C(=C\CCCCSC[C@H](N)C(=O)O)C(=O)O` [Cilastatin], the proliferation is -0.038.

In the case of `CC[C@H](C)[C@H](N)C(=O)N1CCSC1` [P32/98 hemifumarate salt], the proliferation was -0.616.

With `O=C(NCCCCN1CCOCC1)c1cc2ccccc2o1`, the proliferation is -0.00355.

For the compound `O=Nc1c(-c2c(O)[nH]c3ccccc23)[nH]c2ccccc12` [Indirubin-3'-monooxime], the proliferation is 2.48 (active).

Regarding `C[C@H](CS)C(=O)N1CCC[C@H]1C(=O)O` [Captopril], the proliferation was -0.0768.
